# The supplement of paper PMC10849652
# The full data set covers some 7,900 targets. This sample favours those with a hit. About 0.6% of all pairs of compound and target were hits. Values without a mark were called inactive.
# Tests used:
# Assay in all cases: log2 fold change, soluble protein after heating vs DMSO (PISA); higher = thermal stabilisation; K562 cells, 10 uM, 30 min; active = over 0.2 and 3.5 SD of the protein, either way, in both replicates (recomputed)
# [1] = compound: NC(=O)Nc1cc(-c2cccc(F)c2)sc1C(=O)N[C@H]1CCCNC1
# Procedure, shortened: (§1)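 K562 cells (2×10^6 cells/mL) were treated with 10 μM compound for 30 min, and aliquots were heated for 3 min over 48°C-58°C. Pooled aliquots were extracted in PBS with 0.5% NP-40 at 4°C, and the supernatant after 21,000xg for 90 min was measured by TMTpro 16plex LC-MS/MS with channel sums equalised. Reported thermal stability, relative to control samples and from duplicates, is a log2 fold change.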
# [2] = compound: NC(=O)c1cnc(N[C@@H]2CCCC[C@@H]2N)nc1Nc1cccc(-n2nccn2)c1
# Procedure, shortened: as §1
# [3] = compound: NC1(c2ccc(-c3nc4ccn5c(=O)[nH]nc5c4cc3-c3ccccc3)cc2)CCC1
# Procedure, shortened: as §1
# [4] = compound: NCC(=O)Nc1ccc(-n2nc(C(F)(F)F)cc2-c2ccc3c(ccc4ccccc43)c2)cc1
# Procedure, shortened: as §1
# [5] = compound: Nc1ccccc1NC(=O)c1ccc(CNC(=O)OCc2cccnc2)cc1 [entinostat]
# Procedure, shortened: as §1
# [6] = compound: O=C(CCCCCCC(=O)Nc1ccccc1)NO [vorinostat]
# Procedure, shortened: as §1
# [7] = compound: O=C(CCCCCCNC(=O)c1cnc(N(c2ccccc2)c2ccccc2Cl)nc1)NO [citarinostat]
# Procedure, shortened: as §1
# [8] = compound: O=C(O)c1ccc2c(c1)nc(Nc1cccc(Cl)c1)c1ccncc12 [silmitasertib]
# Procedure, shortened: as §1
# [9] = compound: O=C1NC(=O)C(c2cnc3ccccn23)=C1c1cn2c3c(cc(F)cc13)CN(C(=O)N1CCCCC1)CC2
# Procedure, shortened: as §1
# [10] = compound: c1cc(OCCN2CCCCC2)cc(-c2n[nH]c3ccc(-c4nnc[nH]4)cc23)c1
# Procedure, shortened: as §1
# [11] = compound: c1cn2cc(-c3ccc4cn[nH]c4c3)nc(Nc3ccc(N4CCOCC4)cc3)c2n1 [entospletinib]
# Procedure, shortened: as §1
# UniProt Q9H0R4, sequence (Q9H0R4 whole entry, looked up): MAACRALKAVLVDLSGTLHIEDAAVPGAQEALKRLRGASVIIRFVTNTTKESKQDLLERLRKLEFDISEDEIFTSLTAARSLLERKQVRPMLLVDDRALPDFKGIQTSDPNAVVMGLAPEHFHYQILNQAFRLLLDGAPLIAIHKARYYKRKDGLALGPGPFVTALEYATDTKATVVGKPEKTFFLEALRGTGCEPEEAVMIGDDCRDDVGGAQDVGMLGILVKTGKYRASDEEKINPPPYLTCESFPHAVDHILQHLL
# UniProt P05114, sequence (P05114 whole entry, looked up): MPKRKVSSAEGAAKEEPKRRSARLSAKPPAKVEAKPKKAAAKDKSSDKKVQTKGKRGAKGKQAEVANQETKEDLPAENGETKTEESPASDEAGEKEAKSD
# UniProt P69905, sequence (P69905 whole entry, looked up): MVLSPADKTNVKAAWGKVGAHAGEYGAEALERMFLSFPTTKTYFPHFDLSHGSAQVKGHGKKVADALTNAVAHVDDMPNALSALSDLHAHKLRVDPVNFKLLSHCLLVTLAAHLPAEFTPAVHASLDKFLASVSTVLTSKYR
# UniProt Q9Y5Q8, sequence (Q9Y5Q8 whole entry, looked up): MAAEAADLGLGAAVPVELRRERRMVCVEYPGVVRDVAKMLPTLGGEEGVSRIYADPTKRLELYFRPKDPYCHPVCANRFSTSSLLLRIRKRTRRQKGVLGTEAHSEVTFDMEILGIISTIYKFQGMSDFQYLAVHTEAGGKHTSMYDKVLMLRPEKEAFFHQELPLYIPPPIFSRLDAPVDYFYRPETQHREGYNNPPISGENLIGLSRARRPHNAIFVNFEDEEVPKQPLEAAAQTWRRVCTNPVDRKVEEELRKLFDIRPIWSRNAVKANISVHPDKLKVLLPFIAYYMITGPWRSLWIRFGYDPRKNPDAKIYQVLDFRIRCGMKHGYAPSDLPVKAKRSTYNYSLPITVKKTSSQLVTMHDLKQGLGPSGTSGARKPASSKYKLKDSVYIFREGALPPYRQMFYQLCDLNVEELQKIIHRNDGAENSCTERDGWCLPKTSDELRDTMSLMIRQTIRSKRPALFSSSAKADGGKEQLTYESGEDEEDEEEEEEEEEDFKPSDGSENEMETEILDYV
# UniProt Q9Y6M1, sequence (Q9Y6M1 whole entry, looked up): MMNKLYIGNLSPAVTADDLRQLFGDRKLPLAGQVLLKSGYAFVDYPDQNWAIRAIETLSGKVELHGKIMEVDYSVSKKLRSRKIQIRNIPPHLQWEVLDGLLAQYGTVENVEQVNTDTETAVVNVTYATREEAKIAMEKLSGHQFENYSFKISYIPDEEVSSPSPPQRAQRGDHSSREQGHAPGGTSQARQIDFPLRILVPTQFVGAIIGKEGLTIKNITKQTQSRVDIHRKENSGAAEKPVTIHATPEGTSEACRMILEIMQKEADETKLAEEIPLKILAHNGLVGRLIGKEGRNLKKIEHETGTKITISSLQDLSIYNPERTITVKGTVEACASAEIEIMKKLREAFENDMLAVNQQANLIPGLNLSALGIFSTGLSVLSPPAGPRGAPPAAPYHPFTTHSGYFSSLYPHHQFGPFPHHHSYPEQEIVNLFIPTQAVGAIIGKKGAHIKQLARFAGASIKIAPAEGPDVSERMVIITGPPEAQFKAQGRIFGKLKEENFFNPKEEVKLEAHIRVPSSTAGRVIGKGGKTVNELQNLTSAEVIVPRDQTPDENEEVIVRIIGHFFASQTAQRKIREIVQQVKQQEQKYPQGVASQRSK
# UniProt P50213, sequence (P50213 whole entry, looked up): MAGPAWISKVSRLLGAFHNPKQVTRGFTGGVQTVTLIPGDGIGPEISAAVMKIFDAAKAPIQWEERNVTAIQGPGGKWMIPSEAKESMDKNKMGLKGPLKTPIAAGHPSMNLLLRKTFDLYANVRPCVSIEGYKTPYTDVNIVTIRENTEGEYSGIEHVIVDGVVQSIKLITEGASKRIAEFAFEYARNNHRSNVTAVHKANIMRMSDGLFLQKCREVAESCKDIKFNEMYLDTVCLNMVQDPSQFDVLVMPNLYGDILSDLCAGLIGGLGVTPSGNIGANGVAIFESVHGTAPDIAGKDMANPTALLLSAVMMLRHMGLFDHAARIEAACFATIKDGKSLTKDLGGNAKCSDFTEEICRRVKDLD
# UniProt P29084, sequence (P29084 whole entry, looked up): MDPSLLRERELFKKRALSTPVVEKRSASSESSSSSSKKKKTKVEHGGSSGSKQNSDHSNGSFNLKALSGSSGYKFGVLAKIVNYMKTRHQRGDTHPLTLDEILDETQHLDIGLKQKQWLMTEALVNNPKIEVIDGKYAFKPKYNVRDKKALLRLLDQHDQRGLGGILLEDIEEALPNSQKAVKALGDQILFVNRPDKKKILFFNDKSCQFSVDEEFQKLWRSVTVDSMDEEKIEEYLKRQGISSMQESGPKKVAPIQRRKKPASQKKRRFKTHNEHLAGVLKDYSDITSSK
# UniProt P07686, sequence (P07686 whole entry, looked up): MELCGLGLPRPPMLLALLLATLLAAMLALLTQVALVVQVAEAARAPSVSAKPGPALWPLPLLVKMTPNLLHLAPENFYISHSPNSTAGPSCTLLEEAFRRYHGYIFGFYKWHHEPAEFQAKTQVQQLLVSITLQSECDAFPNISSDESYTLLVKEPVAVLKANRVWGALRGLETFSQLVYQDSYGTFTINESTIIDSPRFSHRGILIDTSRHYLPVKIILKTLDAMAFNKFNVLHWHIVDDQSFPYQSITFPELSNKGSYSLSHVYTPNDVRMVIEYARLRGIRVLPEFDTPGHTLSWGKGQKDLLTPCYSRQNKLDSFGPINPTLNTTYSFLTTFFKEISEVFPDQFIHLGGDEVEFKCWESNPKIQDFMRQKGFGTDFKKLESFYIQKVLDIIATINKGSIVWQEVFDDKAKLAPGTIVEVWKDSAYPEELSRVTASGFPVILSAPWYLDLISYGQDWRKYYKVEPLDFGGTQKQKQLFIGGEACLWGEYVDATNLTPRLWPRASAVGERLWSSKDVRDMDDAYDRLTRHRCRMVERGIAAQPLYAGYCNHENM
# UniProt P05362, sequence (P05362 whole entry, looked up): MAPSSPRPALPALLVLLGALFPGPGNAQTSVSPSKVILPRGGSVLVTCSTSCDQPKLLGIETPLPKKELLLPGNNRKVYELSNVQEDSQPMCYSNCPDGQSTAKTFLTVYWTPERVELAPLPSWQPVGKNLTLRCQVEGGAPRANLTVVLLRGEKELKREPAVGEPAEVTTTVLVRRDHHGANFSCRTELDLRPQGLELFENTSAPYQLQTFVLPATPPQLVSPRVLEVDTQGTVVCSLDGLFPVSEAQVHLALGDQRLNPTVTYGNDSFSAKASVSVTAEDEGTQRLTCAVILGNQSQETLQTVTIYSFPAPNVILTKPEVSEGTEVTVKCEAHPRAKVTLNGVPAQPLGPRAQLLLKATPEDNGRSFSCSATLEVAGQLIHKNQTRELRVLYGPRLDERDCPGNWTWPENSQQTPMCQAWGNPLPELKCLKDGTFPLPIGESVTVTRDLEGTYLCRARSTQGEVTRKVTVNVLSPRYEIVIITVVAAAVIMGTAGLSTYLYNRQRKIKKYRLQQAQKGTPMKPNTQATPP
# UniProt P48507, sequence (P48507 whole entry, looked up): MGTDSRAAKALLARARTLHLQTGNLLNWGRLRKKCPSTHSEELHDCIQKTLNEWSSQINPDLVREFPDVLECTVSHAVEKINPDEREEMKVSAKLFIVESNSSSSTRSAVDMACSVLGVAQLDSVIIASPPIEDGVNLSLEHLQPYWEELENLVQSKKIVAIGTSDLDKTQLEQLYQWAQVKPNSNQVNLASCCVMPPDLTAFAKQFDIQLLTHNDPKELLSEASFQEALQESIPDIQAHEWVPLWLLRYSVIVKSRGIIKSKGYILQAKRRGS
# UniProt P31943, sequence (P31943 whole entry, looked up): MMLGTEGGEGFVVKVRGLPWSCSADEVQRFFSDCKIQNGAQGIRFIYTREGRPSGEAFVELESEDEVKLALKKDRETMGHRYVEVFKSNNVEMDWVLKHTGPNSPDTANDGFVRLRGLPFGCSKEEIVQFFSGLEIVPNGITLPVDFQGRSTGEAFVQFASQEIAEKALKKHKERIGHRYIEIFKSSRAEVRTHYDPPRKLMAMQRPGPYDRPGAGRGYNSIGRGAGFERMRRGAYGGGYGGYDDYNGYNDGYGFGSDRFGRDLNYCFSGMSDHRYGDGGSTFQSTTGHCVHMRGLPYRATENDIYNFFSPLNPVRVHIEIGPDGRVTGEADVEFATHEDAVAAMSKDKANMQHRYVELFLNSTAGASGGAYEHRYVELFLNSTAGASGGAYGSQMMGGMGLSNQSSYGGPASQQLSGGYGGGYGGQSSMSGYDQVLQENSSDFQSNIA
# UniProt Q9BYC5, sequence (Q9BYC5 whole entry, looked up): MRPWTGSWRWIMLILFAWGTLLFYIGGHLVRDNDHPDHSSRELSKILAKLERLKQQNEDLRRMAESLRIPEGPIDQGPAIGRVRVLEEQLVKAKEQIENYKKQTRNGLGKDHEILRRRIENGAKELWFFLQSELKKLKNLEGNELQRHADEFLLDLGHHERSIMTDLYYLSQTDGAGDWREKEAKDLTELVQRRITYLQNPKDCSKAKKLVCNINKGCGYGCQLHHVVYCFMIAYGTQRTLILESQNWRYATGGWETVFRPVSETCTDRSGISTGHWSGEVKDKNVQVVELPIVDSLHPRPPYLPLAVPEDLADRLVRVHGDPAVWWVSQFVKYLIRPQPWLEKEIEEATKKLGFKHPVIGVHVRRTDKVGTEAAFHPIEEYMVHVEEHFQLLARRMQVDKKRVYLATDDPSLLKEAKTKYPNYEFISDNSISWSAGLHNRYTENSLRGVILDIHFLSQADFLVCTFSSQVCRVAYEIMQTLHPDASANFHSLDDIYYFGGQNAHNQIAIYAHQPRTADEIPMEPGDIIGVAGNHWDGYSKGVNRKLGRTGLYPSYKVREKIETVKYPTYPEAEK
# UniProt P78417, sequence (P78417 whole entry, looked up): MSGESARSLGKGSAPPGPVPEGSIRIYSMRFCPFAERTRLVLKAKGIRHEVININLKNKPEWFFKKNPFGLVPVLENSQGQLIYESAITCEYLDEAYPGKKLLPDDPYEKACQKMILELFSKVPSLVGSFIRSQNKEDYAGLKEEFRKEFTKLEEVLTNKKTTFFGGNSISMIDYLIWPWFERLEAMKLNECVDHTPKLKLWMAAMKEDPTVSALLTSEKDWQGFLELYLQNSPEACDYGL
Target,log2 fold change [1],log2 fold change [2],log2 fold change [3],log2 fold change [4],log2 fold change [5],log2 fold change [6],log2 fold change [7],log2 fold change [8],log2 fold change [9],log2 fold change [10],log2 fold change [11]
HNRNPC isoform 2 (UniProt P07910),-0.032,-0.049,0.568,-0.037,0.148,-0.041,-0.062,0.199,0.104,-0.252,0.274
GNB2 (UniProt P62879),-0.073,-0.012,0.022,-0.014,-0.037,-0.047,-0.01,0.028,-0.075,-0.049,0.038
GCLM (UniProt P48507),-0.028,0.073,-0.088,-0.075,0.093,0.051,0.074,0.077,-0.022,-0.004,0.012
HLTF (UniProt Q14527),-0.025,0.037,-0.067,-0.043,0.069,-0.012,0.008,-0.095,-0.073,-0.101,0.045
FUT8 (UniProt Q9BYC5),-0.022,0.094,-0.107,-0.014,0.042,-0.001,0.108,0.013,-0.146,0.027,-0.048
FECH isoform 2 (UniProt P22830),-0.031,0.171,0.288,0.021,-0.01,-0.228,-0.031,-0.035,0,0.38,0.471
GSTO1 (UniProt P78417),-0.015,-0.002,0.022,0.001,-0.022,0.058,0.039,-0.047,0.018,-0.022,-0.046
HNRNPH1 (UniProt P31943),0.052,-0.023,-0.075,-0.059,0.118,0.168,0.09,0.024,-0.105,-0.074,0.108
HAT1 (UniProt O14929),0.002,0.006,-0.076,0.01,0.053,0.001,0.071,0.052,-0.055,-0.016,-0.021
HMGN1 (UniProt P05114),0,0.024,0.144,0.03,-0.053,-0.048,-0.096,0.037,-0.003,-0.023,0.089
HMGN2 (UniProt P05204),0.071,0.07,0.139,0.027,-0.092,-0.225,-0.129,0.02,0.067,0.151,0.111
HEXB (UniProt P07686),0.003,-0.051,-0.145,-0.034,0.004,-0.042,0.033,0.007,-0.034,-0.003,-0.026
IFT74 (UniProt Q96LB3),0.035,0.009,0.135,0.045,-0.091,0.101,0.171,-0.187,-0.021,0.06,0.021
FERMT3 (UniProt Q86UX7),-0.055,-0.107,-0.106,-0.065,0.032,0.026,0.067,-0.001,-0.048,-0.02,-0.005
IGF2BP2 (UniProt Q9Y6M1),0.014,-0.051,0.237,0.045,0.015,0.128,-0.178,0.16,0.155,-0.208,0.24
GTF2A1 (UniProt P52655),-0.029,0.249,0.01,0.093,-0.116,-0.031,-0.035,0.004,-0.028,0.016,0.051
HNRNPUL2 (UniProt Q1KMD3),-0.04,0.02,0.153,0.017,-0.026,-0.004,-0.077,0.046,0.15,-0.104,0.007
HEXA (UniProt P06865),-0.025,-0.06,-0.156,0.006,-0.028,-0.02,0.056,-0.013,-0.037,-0.022,0
GTF3C5 isoform 3 (UniProt Q9Y5Q8),-0.028,0.211,-0.054,-0.051,0.046,0.072,-0.074,-0.034,0.042,0.013,0.226
ICAM1 (UniProt P05362),0.016,0.109,0.087,0.008,-0.026,-0.008,0.024,-0.028,-0.07,-0.06,-0.007
HBA1 (UniProt P69905),0.016,0.032,0.003,0.103,0.059,-0.031,0.007,-0.036,-0.037,0.012,0.042
IDH3A (UniProt P50213),0,-0.033,-0.062,-0.005,-0.025,-0.029,0.023,-0.034,-0.021,0.011,-0.024
HECTD1 (UniProt Q9ULT8),-0.036,-0.087,-0.017,-0.01,0.042,0.06,0.123,0.075,-0.027,-0.17,-0.057
GTF2E2 (UniProt P29084),-0.097,-0.052,-0.048,-0.048,0.025,0.093,0.093,0.085,0.054,-0.067,-0.011
GALNT11 (UniProt Q8NCW6),0.001,-0.119,-0.224,-0.023,-0.012,0.01,0.079,0.027,-0.021,0.002,-0.159
FNTA (UniProt P49354),0.009,0.061,0.028,0,-0.02,0.004,-0.02,0.016,-0.001,0.696 (active),0.111
HDHD2 (UniProt Q9H0R4),0.091,-0.016,-0.023,0.048,-0.01,-0.018,0.033,-0.007,0.131,-0.012,-0.069
